Legend:
Assay in all cases: DAPPL (digital affinity profiling via proximity ligation, sequencing); 10 mM Tris-HCl pH 7.5, 50 mM NaCl, 1 mM DTT, 4% glycerol, room temperature, 30 min; GST-TFs on glutathione beads, 16-mer random dsDNA library, 0.1% formaldehyde crosslink after washing; high values mean tight binding
FLI1 = biological target: T1, FLI1 (Homo sapiens, UniProt Q01543 1-452); conditions: protein: recombinant; tags: N-terminal GST; dsDNA, one strand shown
T1 sequence: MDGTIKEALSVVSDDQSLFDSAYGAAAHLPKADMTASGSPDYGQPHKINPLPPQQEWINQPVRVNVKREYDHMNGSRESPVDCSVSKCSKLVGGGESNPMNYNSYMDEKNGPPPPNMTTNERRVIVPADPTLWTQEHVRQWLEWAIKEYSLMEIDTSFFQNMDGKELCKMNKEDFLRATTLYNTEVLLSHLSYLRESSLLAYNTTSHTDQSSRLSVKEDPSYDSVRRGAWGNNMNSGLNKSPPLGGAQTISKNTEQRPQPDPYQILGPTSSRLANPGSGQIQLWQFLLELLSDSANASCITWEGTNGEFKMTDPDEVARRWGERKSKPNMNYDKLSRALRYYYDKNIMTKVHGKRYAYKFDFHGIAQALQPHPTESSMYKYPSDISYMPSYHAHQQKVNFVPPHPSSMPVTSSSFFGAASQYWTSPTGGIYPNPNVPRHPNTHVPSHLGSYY
Summary of the method: (§1)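 Binding signal is given per hexamer as its read frequency for a factor divided by its frequency in the tag-only sample. GST-fused human transcription factors were expressed in yeast, captured on glutathione beads, barcoded with DNA and pooled with that sample, then incubated with 200 nmole of a 16-mer random double-stranded DNA library in Tris/NaCl/DTT/glycerol buffer for 30 min at room temperature. The pools were then washed, crosslinked, proximity-ligated, amplified by PCR and sequenced on an Illumina NextSeq500.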

ERG = biological target: T2, ERG (Homo sapiens, UniProt P11308 1-479); conditions: protein: recombinant; tags: N-terminal GST; dsDNA, one strand shown
T2 sequence: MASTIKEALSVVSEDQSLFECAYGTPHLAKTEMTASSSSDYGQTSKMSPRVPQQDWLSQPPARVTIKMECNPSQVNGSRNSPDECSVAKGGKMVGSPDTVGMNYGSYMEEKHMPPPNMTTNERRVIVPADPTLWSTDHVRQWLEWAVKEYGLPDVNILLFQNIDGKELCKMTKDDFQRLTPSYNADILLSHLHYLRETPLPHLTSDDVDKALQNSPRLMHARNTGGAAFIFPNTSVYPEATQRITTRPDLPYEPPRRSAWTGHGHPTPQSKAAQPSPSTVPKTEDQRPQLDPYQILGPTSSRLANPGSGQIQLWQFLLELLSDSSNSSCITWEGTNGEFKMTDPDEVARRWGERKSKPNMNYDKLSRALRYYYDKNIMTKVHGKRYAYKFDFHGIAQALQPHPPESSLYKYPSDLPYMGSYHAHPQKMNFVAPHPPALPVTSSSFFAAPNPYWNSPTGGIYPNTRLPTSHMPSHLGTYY
Summary of the method: as §1

SPI1 = SPI1 (Homo sapiens, UniProt P17947 1-270); conditions: protein: recombinant; tags: N-terminal GST; dsDNA, one strand shown
Summary of the method: as §1

SPIB = SPIB (Homo sapiens, UniProt Q01892 1-262); conditions: protein: recombinant; tags: N-terminal GST; dsDNA, one strand shown
Summary of the method: as §1

ETV5 = ETV5 (Homo sapiens, UniProt P41161 1-510); conditions: protein: recombinant; tags: N-terminal GST; dsDNA, one strand shown
Summary of the method: as §1

HSF1 = HSF1 (Homo sapiens, UniProt Q00613 1-529); conditions: protein: recombinant; tags: N-terminal GST; chain copies: 3; dsDNA, one strand shown
Summary of the method: as §1

SPIC = biological target: T3, SPIC (Homo sapiens, UniProt Q8N5J4 1-248); conditions: protein: recombinant; tags: N-terminal GST; dsDNA, one strand shown
T3 sequence: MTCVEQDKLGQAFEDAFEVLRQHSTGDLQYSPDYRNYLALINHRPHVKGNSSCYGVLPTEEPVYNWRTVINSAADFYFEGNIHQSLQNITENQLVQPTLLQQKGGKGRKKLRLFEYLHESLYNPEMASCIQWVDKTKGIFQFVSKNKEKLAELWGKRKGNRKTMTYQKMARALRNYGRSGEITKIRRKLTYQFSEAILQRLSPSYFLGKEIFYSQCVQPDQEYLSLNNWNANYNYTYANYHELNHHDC
Summary of the method: as §1

ELK4 = biological target: T4, ELK4 (Homo sapiens, UniProt P28324-2 1-405); conditions: protein: recombinant; tags: N-terminal GST; dsDNA, one strand shown
T4 sequence: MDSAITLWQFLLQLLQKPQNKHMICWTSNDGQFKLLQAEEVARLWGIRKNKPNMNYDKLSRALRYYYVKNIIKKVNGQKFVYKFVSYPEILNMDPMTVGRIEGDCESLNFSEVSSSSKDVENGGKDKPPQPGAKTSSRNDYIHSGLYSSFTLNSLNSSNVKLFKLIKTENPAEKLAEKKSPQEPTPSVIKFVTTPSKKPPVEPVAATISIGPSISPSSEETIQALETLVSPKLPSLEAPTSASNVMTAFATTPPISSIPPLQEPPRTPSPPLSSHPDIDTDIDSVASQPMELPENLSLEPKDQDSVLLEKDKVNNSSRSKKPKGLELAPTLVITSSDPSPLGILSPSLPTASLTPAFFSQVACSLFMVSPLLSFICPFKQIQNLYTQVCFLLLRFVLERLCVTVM
Summary of the method: as §1

CRX = CRX (Homo sapiens, UniProt O43186 1-299); conditions: protein: recombinant; tags: N-terminal GST; dsDNA, one strand shown
Summary of the method: as §1

ELK1 = biological target: T5, ELK1 (Homo sapiens, UniProt P19419 1-428); conditions: protein: recombinant; tags: N-terminal GST; dsDNA, one strand shown
T5 sequence: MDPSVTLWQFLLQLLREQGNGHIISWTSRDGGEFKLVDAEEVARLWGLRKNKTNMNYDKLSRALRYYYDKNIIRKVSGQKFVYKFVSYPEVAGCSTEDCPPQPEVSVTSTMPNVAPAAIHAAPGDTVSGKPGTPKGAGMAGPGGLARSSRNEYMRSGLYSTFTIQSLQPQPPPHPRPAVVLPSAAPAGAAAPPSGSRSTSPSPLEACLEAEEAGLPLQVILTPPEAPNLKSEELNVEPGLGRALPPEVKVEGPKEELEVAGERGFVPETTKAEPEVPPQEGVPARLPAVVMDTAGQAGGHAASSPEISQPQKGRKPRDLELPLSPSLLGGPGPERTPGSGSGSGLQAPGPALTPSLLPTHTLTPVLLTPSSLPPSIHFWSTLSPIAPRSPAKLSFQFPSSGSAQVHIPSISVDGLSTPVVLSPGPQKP
Summary of the method: as §1

GABPA = biological target: T6, GABPA (Homo sapiens, UniProt Q06546 1-454); conditions: protein: recombinant; tags: N-terminal GST; dsDNA, one strand shown
T6 sequence: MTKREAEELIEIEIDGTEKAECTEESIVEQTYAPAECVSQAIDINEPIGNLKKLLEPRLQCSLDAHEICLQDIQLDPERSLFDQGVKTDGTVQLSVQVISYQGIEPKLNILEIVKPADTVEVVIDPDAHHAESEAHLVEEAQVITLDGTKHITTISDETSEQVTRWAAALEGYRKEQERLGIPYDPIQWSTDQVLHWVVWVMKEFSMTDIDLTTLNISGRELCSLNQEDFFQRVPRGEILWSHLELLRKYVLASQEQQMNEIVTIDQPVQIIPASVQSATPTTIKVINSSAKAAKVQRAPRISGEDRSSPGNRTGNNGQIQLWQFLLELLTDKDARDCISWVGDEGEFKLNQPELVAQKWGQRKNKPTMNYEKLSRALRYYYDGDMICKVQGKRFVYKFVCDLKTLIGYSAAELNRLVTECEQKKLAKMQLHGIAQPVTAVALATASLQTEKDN
Summary of the method: as §1

ELF1 = ELF1 (Homo sapiens, UniProt P32519 1-619); conditions: protein: recombinant; tags: N-terminal GST; dsDNA, one strand shown
Summary of the method: as §1

EHF = biological target: T7, EHF (Homo sapiens, UniProt Q9NZC4 1-300); conditions: protein: recombinant; tags: N-terminal GST; dsDNA, one strand shown
T7 sequence: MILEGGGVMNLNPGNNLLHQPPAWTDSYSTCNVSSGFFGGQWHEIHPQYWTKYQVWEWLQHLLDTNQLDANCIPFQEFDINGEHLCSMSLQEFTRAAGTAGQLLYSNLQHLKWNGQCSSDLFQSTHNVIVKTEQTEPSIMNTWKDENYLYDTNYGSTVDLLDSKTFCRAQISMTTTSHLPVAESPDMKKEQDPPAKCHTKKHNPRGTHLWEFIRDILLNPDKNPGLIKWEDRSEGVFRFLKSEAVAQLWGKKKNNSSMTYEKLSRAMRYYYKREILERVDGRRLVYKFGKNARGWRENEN
Summary of the method: as §1

FEV = biological target: T8, FEV (Homo sapiens, UniProt Q99581 1-238); conditions: protein: recombinant; tags: N-terminal GST; dsDNA, one strand shown
T8 sequence: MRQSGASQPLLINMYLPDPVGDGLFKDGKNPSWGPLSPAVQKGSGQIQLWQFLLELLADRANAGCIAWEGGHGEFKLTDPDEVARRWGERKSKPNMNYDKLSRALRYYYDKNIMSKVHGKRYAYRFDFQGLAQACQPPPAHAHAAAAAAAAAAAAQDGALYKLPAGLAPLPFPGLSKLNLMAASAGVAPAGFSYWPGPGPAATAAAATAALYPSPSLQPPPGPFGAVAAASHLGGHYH
Summary of the method: as §1

ELF4 = ELF4 (Homo sapiens, UniProt Q99607 1-663); conditions: protein: recombinant; tags: N-terminal GST; dsDNA, one strand shown
Summary of the method: as §1

ETV2 = biological target: T9, ETV2 (Homo sapiens, UniProt O00321 1-342); conditions: protein: recombinant; tags: N-terminal GST; dsDNA, one strand shown
T9 sequence: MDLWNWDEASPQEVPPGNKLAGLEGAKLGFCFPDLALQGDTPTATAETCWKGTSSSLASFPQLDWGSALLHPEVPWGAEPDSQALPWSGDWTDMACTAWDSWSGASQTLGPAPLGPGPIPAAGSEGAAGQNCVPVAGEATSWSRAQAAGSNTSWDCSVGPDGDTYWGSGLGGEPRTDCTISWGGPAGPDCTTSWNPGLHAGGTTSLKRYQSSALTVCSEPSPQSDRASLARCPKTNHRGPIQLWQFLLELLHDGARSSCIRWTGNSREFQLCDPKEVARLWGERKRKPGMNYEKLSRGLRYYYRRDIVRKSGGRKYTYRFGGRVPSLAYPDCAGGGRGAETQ
Summary of the method: as §1

ETV1 = ETV1 (Homo sapiens, UniProt P50549 1-477); conditions: protein: recombinant; tags: N-terminal GST; dsDNA, one strand shown
Summary of the method: as §1

CRX, sequence (O43186 whole entry): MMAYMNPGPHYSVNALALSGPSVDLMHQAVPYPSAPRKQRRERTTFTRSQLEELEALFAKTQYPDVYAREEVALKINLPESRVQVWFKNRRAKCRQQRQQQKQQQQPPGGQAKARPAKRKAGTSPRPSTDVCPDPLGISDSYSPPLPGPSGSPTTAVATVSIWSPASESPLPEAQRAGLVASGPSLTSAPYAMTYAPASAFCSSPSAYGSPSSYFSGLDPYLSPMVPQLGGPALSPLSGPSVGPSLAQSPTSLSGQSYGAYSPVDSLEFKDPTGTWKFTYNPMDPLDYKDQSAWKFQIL
ETV5, sequence (P41161 whole entry): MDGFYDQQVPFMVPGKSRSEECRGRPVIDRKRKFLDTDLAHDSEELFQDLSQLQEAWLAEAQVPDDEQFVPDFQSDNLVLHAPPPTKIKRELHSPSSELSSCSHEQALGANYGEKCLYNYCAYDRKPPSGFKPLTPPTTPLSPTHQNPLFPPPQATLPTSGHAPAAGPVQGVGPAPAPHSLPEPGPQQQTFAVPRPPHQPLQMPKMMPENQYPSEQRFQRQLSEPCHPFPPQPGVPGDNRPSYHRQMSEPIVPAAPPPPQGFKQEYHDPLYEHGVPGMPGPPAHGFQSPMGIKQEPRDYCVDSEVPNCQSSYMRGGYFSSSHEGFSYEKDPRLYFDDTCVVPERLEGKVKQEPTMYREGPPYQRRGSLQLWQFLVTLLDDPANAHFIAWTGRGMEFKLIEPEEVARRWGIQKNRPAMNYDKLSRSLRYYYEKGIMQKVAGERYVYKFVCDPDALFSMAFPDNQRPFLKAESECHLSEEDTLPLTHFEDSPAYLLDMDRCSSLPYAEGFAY
SPIB, sequence (Q01892 whole entry): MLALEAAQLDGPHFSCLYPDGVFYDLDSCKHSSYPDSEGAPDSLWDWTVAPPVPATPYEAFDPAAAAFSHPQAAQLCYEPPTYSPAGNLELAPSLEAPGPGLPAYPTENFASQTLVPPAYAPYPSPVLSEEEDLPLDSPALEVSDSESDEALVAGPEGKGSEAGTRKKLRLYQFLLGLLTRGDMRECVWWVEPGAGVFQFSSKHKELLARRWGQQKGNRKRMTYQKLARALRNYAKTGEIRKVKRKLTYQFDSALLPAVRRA
HSF1, sequence (Q00613 whole entry): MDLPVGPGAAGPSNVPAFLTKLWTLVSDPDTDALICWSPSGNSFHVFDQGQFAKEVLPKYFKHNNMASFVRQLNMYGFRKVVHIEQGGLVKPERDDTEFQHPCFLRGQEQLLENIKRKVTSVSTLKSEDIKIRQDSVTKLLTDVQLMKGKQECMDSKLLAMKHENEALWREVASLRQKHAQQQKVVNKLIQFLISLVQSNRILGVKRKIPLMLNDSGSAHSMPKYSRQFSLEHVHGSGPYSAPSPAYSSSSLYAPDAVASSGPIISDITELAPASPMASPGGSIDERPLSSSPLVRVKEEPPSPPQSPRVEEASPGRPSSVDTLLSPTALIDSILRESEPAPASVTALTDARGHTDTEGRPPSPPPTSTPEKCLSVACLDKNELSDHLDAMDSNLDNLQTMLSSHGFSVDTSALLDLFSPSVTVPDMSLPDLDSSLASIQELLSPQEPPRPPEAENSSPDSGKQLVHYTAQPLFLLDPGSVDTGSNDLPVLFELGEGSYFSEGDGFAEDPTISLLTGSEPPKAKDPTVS
ELF1, sequence (P32519 whole entry): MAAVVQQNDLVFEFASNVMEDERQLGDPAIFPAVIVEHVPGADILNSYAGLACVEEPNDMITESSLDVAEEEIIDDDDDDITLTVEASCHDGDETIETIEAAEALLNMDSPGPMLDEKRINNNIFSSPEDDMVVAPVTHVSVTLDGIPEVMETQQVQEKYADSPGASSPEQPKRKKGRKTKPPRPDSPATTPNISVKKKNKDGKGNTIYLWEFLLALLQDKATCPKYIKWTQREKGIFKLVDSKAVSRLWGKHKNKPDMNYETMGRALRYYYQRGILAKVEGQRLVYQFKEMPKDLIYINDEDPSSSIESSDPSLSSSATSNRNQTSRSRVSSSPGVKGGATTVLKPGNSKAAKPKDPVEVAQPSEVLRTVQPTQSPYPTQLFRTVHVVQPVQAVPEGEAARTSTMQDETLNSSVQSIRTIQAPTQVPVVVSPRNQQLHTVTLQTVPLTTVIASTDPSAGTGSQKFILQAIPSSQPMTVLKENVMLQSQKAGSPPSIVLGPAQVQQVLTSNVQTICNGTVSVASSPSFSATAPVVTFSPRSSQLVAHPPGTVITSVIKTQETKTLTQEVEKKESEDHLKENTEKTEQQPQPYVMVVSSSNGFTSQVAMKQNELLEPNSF
ELF4, sequence (Q99607 whole entry): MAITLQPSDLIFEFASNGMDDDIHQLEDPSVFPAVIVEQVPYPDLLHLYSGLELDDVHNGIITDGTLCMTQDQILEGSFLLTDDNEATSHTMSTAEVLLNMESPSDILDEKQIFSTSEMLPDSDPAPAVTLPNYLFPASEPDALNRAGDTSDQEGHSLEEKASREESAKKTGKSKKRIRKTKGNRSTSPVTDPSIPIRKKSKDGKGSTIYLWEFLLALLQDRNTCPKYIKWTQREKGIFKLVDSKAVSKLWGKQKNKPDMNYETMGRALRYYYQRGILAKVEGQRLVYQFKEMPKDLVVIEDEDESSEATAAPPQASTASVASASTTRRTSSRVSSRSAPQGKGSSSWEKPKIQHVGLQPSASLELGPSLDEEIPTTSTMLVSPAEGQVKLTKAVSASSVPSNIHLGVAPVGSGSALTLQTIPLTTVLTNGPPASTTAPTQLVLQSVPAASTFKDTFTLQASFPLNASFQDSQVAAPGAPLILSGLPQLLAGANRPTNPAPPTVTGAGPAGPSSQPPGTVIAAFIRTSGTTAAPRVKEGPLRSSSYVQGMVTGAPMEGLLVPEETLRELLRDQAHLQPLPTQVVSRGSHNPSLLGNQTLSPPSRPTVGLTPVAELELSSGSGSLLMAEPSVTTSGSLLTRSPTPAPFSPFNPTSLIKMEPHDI
ETV1, sequence (P50549 whole entry): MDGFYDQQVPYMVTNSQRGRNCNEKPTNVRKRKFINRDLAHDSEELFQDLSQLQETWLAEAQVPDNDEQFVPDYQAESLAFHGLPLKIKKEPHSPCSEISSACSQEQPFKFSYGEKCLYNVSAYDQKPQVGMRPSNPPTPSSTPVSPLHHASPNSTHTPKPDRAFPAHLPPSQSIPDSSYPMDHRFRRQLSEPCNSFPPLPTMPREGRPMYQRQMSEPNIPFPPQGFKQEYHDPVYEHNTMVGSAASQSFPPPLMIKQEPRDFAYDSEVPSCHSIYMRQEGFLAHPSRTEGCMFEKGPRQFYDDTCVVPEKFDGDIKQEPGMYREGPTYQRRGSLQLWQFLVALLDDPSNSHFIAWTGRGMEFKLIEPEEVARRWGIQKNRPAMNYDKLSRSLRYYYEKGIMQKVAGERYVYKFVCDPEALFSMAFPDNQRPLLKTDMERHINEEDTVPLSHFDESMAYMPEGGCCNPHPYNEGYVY

## TGGATT
FLI1
  binding signal: 1.02 fold enrichment (6-mer frequency, TF over GST control)
ERG
  binding signal: 1.05 fold enrichment (6-mer frequency, TF over GST control)
SPI1
  binding signal: 1.02 fold enrichment (6-mer frequency, TF over GST control)
SPIB
  binding signal: 1.05 fold enrichment (6-mer frequency, TF over GST control)
ETV5
  binding signal: 1.06 fold enrichment (6-mer frequency, TF over GST control)
HSF1
  binding signal: 1.85 fold enrichment (6-mer frequency, TF over GST control)
SPIC
  binding signal: 1.07 fold enrichment (6-mer frequency, TF over GST control)
ELK4
  binding signal: 1.11 fold enrichment (6-mer frequency, TF over GST control)
CRX
  binding signal: 2.46 fold enrichment (6-mer frequency, TF over GST control)

## ATCGTC
FLI1
  binding signal: 1.11 fold enrichment (6-mer frequency, TF over GST control)
ELK1
  binding signal: 1.17 fold enrichment (6-mer frequency, TF over GST control)
GABPA
  binding signal: 1.06 fold enrichment (6-mer frequency, TF over GST control)
ERG
  binding signal: 1.03 fold enrichment (6-mer frequency, TF over GST control)
ELF1
  binding signal: 1.05 fold enrichment (6-mer frequency, TF over GST control)
EHF
  binding signal: 1.1 fold enrichment (6-mer frequency, TF over GST control)
SPI1
  binding signal: 1.04 fold enrichment (6-mer frequency, TF over GST control)
SPIB
  binding signal: 1.15 fold enrichment (6-mer frequency, TF over GST control)
FEV
  binding signal: 1.02 fold enrichment (6-mer frequency, TF over GST control)
ETV5
  binding signal: 1.06 fold enrichment (6-mer frequency, TF over GST control)
HSF1
  binding signal: 1.06 fold enrichment (6-mer frequency, TF over GST control)
SPIC
  binding signal: 1.06 fold enrichment (6-mer frequency, TF over GST control)
ELF4
  binding signal: 1.07 fold enrichment (6-mer frequency, TF over GST control)
ETV2
  binding signal: 1.02 fold enrichment (6-mer frequency, TF over GST control)
CRX
  binding signal: 1.09 fold enrichment (6-mer frequency, TF over GST control)
ETV1
  binding signal: 1.14 fold enrichment (6-mer frequency, TF over GST control)

— PMC7862700, “An all-to-all approach to the identification of sequence-specific readers for epigenetic DNA modifications on cytosine”
